# Test results from PubChem BioAssay (NCI).
# Compounds without any hit were thinned out: in the full panel of roughly 79,000, 15% have a hit. The source made the active and inactive calls. Cut-off read from the data, not from the text of the source: active = growth inhibition above about 70%; inactive = the rest.
# Assay: NCI Yeast Anticancer Drug Screen. Data for the mlh1 rad18 strain (AID 175)
# Conditions: S. cerevisiae mlh1 rad18 strain growth inhibition; at 50.0 µM (retest, dose inferred, filed as 5.0); active compounds read high
# Procedure, shortened: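 Vehicle-treated cultures served as the reference for growth inhibition in a yeast strain carrying DNA damage repair alterations exposed to each compound.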
row,Compound,growth inhibition
1,CC(=O)Oc1ccccc1C(=O)/C=C/c1ccccc1,98% (active)
2,CN(C)C(=S)/N=c1\ssc(=S)n1-c1ccccc1,99% (active)
3,CCOC(=O)C(NS(=O)(=O)c1ccccc1)(C(F)(F)F)P(=O)(OCC(C)C)OCC(C)C (stereo not drawn),17% (inactive)
4,CC(C)Nc1nc(NC(C)C)c2cnn(-c3ccccc3)c2n1,74% (active)
5,CCCCCCCCC1(OCCCS(=O)(=O)O)COc2ccccc2OCCOCCOc2ccccc2OC1,87% (active)
6,Oc1ccc2c(c1)Cc1ccccc1-2,72% (active)
7,CCOC(=O)N1C2C=CC(=O)C(C=C2)N1C(=O)OCC (stereo not drawn),85% (active)
8,CC(=O)OCc1ccc2c(c1)C(O)NC(=O)O2 (stereo not drawn),88% (active)
9,CC(C)=CCc1ccc(O)cc1,97% (active)
10,CCCCCCCCC(=O)Cl,69% (inactive)
11,O=S1(=O)C(C(O)(c2ccccc2)c2ccccc2)CCCN1c1ccccc1 (stereo not drawn),-87% (inactive)
12,CCCCCCCCCCCCNCC(=O)O,55% (inactive)
13,CC(C)=CCc1c2c(c(O)c3c(=O)c(-c4ccc(O)cc4O)coc13)C=CC(C)(C)O2,95% (active)
14,O=C(CCC(O)(c1ccccc1)c1ccccc1)c1ccccc1,98% (active)
15,CS(=O)(=O)OCCN(CCOS(C)(=O)=O)c1ccc(C=Nc2ccc(-c3csc(-c4ccc(Br)cc4)n3)cc2)cc1,96% (active)
16,O=P(O)(CN1CCN(CP(=O)(O)c2ccccc2)CCN(CP(=O)(O)c2ccccc2)CC1)c1ccccc1,53% (inactive)
17,CC(C)c1ccc2c(c1)CCC1C(C)(CN)CCCC21C (stereo not drawn),100% (active)
18,Cc1ccc(S(=O)(=O)NNc2nc(N3CCOCC3)nc(N3CCOCC3)n2)cc1,-4% (inactive)
19,O=C1OC(CC(=O)c2ccc(Cl)cc2Cl)C(Cl)=C1Cl (stereo not drawn),41% (inactive)
20,CCOC(=O)c1ccc(-n2c(C)nc3ccc(Br)cc3c2=O)cc1,-6% (inactive)

row,Compound,growth inhibition
1,CCN(CC)CCOc1ccc(C=C2c3ccccc3-c3ccccc32)cc1,99% (active)
2,Cc1nn(C(=O)c2ccccc2O)c2c1C(c1ccc(O)cc1O)SC(N)=N2 (stereo not drawn),54% (inactive)
3,CN(NC(=O)/C(=C/c1cc(Cl)cc(Cl)c1O)NC(=O)c1ccccc1)c1cnn(-c2ccccc2)c(=O)c1Cl,62% (inactive)
4,Cn1c(=S)c2[nH]c(SCc3ccncc3)nc2n(C)c1=O,-6% (inactive)
5,O=C1N=c2ccc(Br)cc2=C1c1sc(=O)n(Cc2nc3ccccc3[nH]2)c1O,38% (inactive)
6,N#C/C(=C\c1cccnc1)c1csc2ccccc12,88% (active)
7,Cc1nn(CCO)c(=O)c(C#N)c1C,30% (inactive)
8,CN(/N=C/c1ccc(C(=O)O)cc1)C1=NCCCCN1,33% (inactive)
9,C=CCCCN1C(=O)C2C3c4ccccc4C(C=O)(c4ccccc43)C2C1=O (stereo not drawn),35% (inactive)
10,CC(Cc1ccccc1)N1C(=O)C=CC1=O (stereo not drawn),98% (active)
11,O=C(Nc1c(Cl)cc([N+](=O)[O-])cc1Cl)/C(=N\Nc1cccc(Cl)c1)c1c(O)c2ccccc2oc1=O,26% (inactive)
12,C/C(=N/O)c1ccc2c(c1)C(=NO)c1cc(/C(C)=N/O)ccc1-2,98% (active)
13,CCCCCCCCCCCC(=O)NC(CCC(=O)O)C(=O)O (stereo not drawn),-8% (inactive)
14,O=C1c2ccccc2C(=O)c2c1cccc2[N+](=O)[O-],90% (active)
15,C/C=C\C=N\NC(N)=S,1% (inactive)
16,Oc1c(Cl)cc(C(c2cc(Cl)c(O)c(Cl)c2)C(c2cc(Cl)c(O)c(Cl)c2)c2cc(Cl)c(O)c(Cl)c2)cc1Cl,98% (active)
17,S=C1NC2=C(CSC/C2=C\c2ccccc2)C(c2ccccc2)N1 (stereo not drawn),97% (active)
18,O=[N+]([O-])c1cccc2nc3ccccc3c(NCCNCCO)c12,98% (active)
19,COC12C=CC(CC1)c1c2c(O)c2ccncc2c1O (stereo not drawn),86% (active)

# Same assay, conditions: S. cerevisiae mlh1 rad18 strain growth inhibition; at 50.0 µM; active compounds read high
row,Compound,growth inhibition
1,CC(=O)Oc1ccccc1C(=O)/C=C/c1ccccc1,9.75% (inactive)
2,CN(C)C(=S)/N=c1\ssc(=S)n1-c1ccccc1,20.7% (inactive)
3,CCOC(=O)C(NS(=O)(=O)c1ccccc1)(C(F)(F)F)P(=O)(OCC(C)C)OCC(C)C (stereo not drawn),98% (active)
4,CC(C)Nc1nc(NC(C)C)c2cnn(-c3ccccc3)c2n1,95.5% (active)
5,CCCCCCCCC1(OCCCS(=O)(=O)O)COc2ccccc2OCCOCCOc2ccccc2OC1,95.2% (active)
6,Oc1ccc2c(c1)Cc1ccccc1-2,93.1% (active)
7,CCOC(=O)N1C2C=CC(=O)C(C=C2)N1C(=O)OCC (stereo not drawn),94.3% (active)
8,CC(=O)OCc1ccc2c(c1)C(O)NC(=O)O2 (stereo not drawn),55.6% (inactive)
9,CC(C)=CCc1ccc(O)cc1,1.75% (inactive)
10,CCCCCCCCC(=O)Cl,88.3% (active)
11,O=S1(=O)C(C(O)(c2ccccc2)c2ccccc2)CCCN1c1ccccc1 (stereo not drawn),25.4% (inactive)
12,CCCCCCCCCCCCNCC(=O)O,92% (active)
13,CC(C)=CCc1c2c(c(O)c3c(=O)c(-c4ccc(O)cc4O)coc13)C=CC(C)(C)O2,84.7% (active)
14,O=C(CCC(O)(c1ccccc1)c1ccccc1)c1ccccc1,70.5% (active)
15,CS(=O)(=O)OCCN(CCOS(C)(=O)=O)c1ccc(C=Nc2ccc(-c3csc(-c4ccc(Br)cc4)n3)cc2)cc1,96% (active)
16,O=P(O)(CN1CCN(CP(=O)(O)c2ccccc2)CCN(CP(=O)(O)c2ccccc2)CC1)c1ccccc1,80.3% (active)
17,CC(C)c1ccc2c(c1)CCC1C(C)(CN)CCCC21C (stereo not drawn),99.1% (active)
18,Cc1ccc(S(=O)(=O)NNc2nc(N3CCOCC3)nc(N3CCOCC3)n2)cc1,26.3% (inactive)
19,O=C1OC(CC(=O)c2ccc(Cl)cc2Cl)C(Cl)=C1Cl (stereo not drawn),97.3% (active)
20,CCOC(=O)c1ccc(-n2c(C)nc3ccc(Br)cc3c2=O)cc1,74.8% (active)

row,Compound,growth inhibition
1,CCN(CC)CCOc1ccc(C=C2c3ccccc3-c3ccccc32)cc1,98.9% (active)
2,Cc1nn(C(=O)c2ccccc2O)c2c1C(c1ccc(O)cc1O)SC(N)=N2 (stereo not drawn),48.2% (inactive)
3,CN(NC(=O)/C(=C/c1cc(Cl)cc(Cl)c1O)NC(=O)c1ccccc1)c1cnn(-c2ccccc2)c(=O)c1Cl,67% (inactive)
4,Cn1c(=S)c2[nH]c(SCc3ccncc3)nc2n(C)c1=O,78.1% (active)
5,O=C1N=c2ccc(Br)cc2=C1c1sc(=O)n(Cc2nc3ccccc3[nH]2)c1O,88.7% (active)
6,N#C/C(=C\c1cccnc1)c1csc2ccccc12,94.4% (active)
7,Cc1nn(CCO)c(=O)c(C#N)c1C,50.5% (inactive)
8,CN(/N=C/c1ccc(C(=O)O)cc1)C1=NCCCCN1,-11.1% (inactive)
9,C=CCCCN1C(=O)C2C3c4ccccc4C(C=O)(c4ccccc43)C2C1=O (stereo not drawn),3.25% (inactive)
10,CC(Cc1ccccc1)N1C(=O)C=CC1=O (stereo not drawn),91.8% (active)
11,O=C(Nc1c(Cl)cc([N+](=O)[O-])cc1Cl)/C(=N\Nc1cccc(Cl)c1)c1c(O)c2ccccc2oc1=O,47.3% (inactive)
12,C/C(=N/O)c1ccc2c(c1)C(=NO)c1cc(/C(C)=N/O)ccc1-2,91% (active)
13,CCCCCCCCCCCC(=O)NC(CCC(=O)O)C(=O)O (stereo not drawn),5.1% (inactive)
14,O=C1c2ccccc2C(=O)c2c1cccc2[N+](=O)[O-],83.8% (active)
15,C/C=C\C=N\NC(N)=S,28.6% (inactive)
16,Oc1c(Cl)cc(C(c2cc(Cl)c(O)c(Cl)c2)C(c2cc(Cl)c(O)c(Cl)c2)c2cc(Cl)c(O)c(Cl)c2)cc1Cl,96.8% (active)
17,S=C1NC2=C(CSC/C2=C\c2ccccc2)C(c2ccccc2)N1 (stereo not drawn),72.3% (active)
18,O=[N+]([O-])c1cccc2nc3ccccc3c(NCCNCCO)c12,88% (active)
19,COC12C=CC(CC1)c1c2c(O)c2ccncc2c1O (stereo not drawn),64.8% (inactive)
